Measured values as given in PubChem BioAssay (EPA / NIEHS).
“And” between values parts separate entries of the source, which are not always exact repeats. Equal values may be shown once. More than one record can exist for a structure, and the calls need not agree. The source made the active and inactive calls. Rule for the calls: active = hit-call score of the fitted dose curve at least 0.9, where 1 is the maximum; inactive = score below 0.9.

assay: BSK_3C_Vis: BioMAP Diversity Plus: 3C Assay for Morphology Visualization (AID 2283025); conditions: primary human endothelial cells (HUVEC);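 note: fitted both ways so gain or loss versus DMSO counts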
Procedure: BSK_3C is a cell-based, multiplexed-readout assay that uses umbilical vein endothelium, a human vascular primary cell, with measurements taken at 24 hours after chemical dosing in a 96-well plate.BSK_3C_Vis is an assay component measured in the BSK_3C assay. It measures NA related to cell morphology using light microscopy technology.Data from the assay component BSK_3C_Vis was analyzed into 1 assay endpoint. This assay endpoint, BSK_3C_Vis, was analyzed with bidirectional fitting relative to DMSO as the negative control and baseline of activity. Using a type of morphology reporter, gain or loss-of-signal activity can be used to understand changes in the background control. Furthermore, this assay endpoint can be referred to as a secondary readout, because this assay has produced multiple assay endpoints where this one serves a background control function. To generalize the intended target to other relatable targets, this assay endpoint is annotated to the cell morphology intended target family, where the subfamily is cell conformation.
The levels of cell surface (or secreted, indicated by the prefix "s") biomarker endpoints were measured by ELISA. Overt cytotoxicity to cells in confluent adherent cultures (all systems other than the BT system) was assessed by measuring total protein levels using sulforhodamine B (SRB) staining in parallel cultures at the time of biomarker measurements, indicated as SRB endpoints. For proliferation assays for adherent cell types, individual cell types are cultured at sub-confluence and relative cell numbers quantified by SRB staining at time points optimized for each system (48 h: 3C and CASM3C systems; 72 h: BT and HDF3CGF systems; 96 h: SAg system). SRB was performed by staining cells with 0.1% SRB after fixation with 10% TCA and reading wells at 560 nm.Viability and proliferation of PBMC (T cells) was quantified by Alamar Blue reduction for the SAg and BT systems. For PBMC viability (referred to as PBMC Cytotoxicity within the assay endpoint names), cells were plated (75,000/well in a 96-well plate) and then chemical samples added for 1 h before addition of activators, SEB and TSST-1 (20 ng/mL final concentration each). Cells were incubated for 90 h. Then, Alamar Blue (20 uL/well) (Invitrogen, Cat DAL1100) was added for 6 h, and the plates were read with a fluorescence microplate reader at 546/580 nm (excitation/emission). For PBMC proliferation, cells were plated and activated as above but incubated for only 16 h prior to addition of Alamar Blue. Plates were read after 6 h.

Row | SMILES | AC50 | outcome
1 | CC(C)(c1ccc(O)cc1)c1ccc(O)cc1 | 39.6 µM (active) and 20 µM (active) | inactive
2 | CCN(Cc1c(F)cccc1Cl)c1c([N+](=O)[O-])cc(C(F)(F)F)cc1[N+](=O)[O-] | 13.7 µM (active) | 
3 | CN(C)C(=O)Nc1ccc(Cl)c(Cl)c1 |  | inactive
4 | CCOC(=O)COc1cc(-n2ncc(C(F)(F)F)c(C)c2=O)c(F)cc1Cl |  | inactive
5 | CCCCC(CC)CN1C(=O)C2C3C=CC(C3)C2C1=O (stereo not given) |  | inactive
6 | O=C(O)c1ccccc1 |  | inactive
7 | COC(=O)c1ccccc1C(=O)O |  | inactive
8 | CC(=O)[C@H]1CC[C@H]2[C@@H]3CCC4=CC(=O)CC[C@]4(C)[C@H]3CC[C@]12C | 9.8 µM (active) | 
9 | CC(=O)S[C@@H]1CC2=CC(=O)CC[C@]2(C)[C@H]2CC[C@@]3(C)[C@@H](CC[C@@]34CCC(=O)O4)[C@H]12 |  | inactive
10 | CCCCCCC(C)OC(=O)COc1nc(F)c(Cl)c(N)c1Cl (stereo not given) | 29.4 µM (active) | 
11 | CCOC(=O)[C@H](C)Oc1ccc(Oc2nc3ccc(Cl)cc3o2)cc1 |  | inactive
12 | CCOC(=O)NCCOc1ccc(Oc2ccccc2)cc1 | 39 µM (active) | 
13 | COC(=O)c1cccc(C)c1S(=O)(=O)NC(=O)Nc1nc(OCC(F)(F)F)nc(N(C)C)n1 |  | inactive
14 | COc1nc(C)nc(NC(=O)NS(=O)(=O)c2ccccc2OCCCl)n1 |  | inactive
15 | CCCCOC(=O)C(C)Oc1ccc(Oc2ccc(C(F)(F)F)cn2)cc1 (stereo not given) |  | inactive
16 | C=CCOC(Cn1ccnc1)c1ccc(Cl)cc1Cl (stereo not given) | 9.8 µM (active) | 
17 | CC1(C)C(C=C(Cl)Cl)C1C(=O)OCc1cccc(Oc2ccccc2)c1 (stereo not given) | 20 µM (active) | 
18 | CCOC(=O)c1ccc(O)cc1 |  | inactive
19 | CCOC(=O)C(C)Oc1ccc(Oc2cnc3cc(Cl)ccc3n2)cc1 (stereo not given) |  | inactive
20 | CC(C)CCCCCCc1ccc(O)cc1 | 5.31 µM (active) | 

Row | SMILES | AC50 | outcome
21 | S=C(S)NCCNC(=S)S.[Mn+2].[S-]C([S-])=NCCN=C([S-])[S-].[Zn+2] |  | inactive
22 | CCCCC(CC)COC(=O)c1ccccc1C(=O)O (stereo not given) |  | inactive
23 | CCN(CC)C(=O)c1cccc(C)c1 |  | inactive
24 | c1ccc2[nH]c(-c3cscn3)nc2c1 |  | inactive
25 | CCCOC(=O)NCCCN(C)C |  | inactive
26 | COC(=O)c1ccc(CNS(C)(=O)=O)cc1S(=O)(=O)NC(=O)Nc1nc(OC)cc(OC)n1 |  | inactive
27 | CC(C)(C)[C@@H](O)[C@@H](Cc1ccc(Cl)cc1)n1cncn1 | 39 µM (active) | 
28 | O=C(O)C1(C(=O)Nc2ccc(Cl)cc2Cl)CC1 |  | inactive
29 | O=C(c1ccccc1)C1CCCCC1 |  | inactive
30 | C[C@]12CC[C@@H]3c4ccc(O)cc4C[C@@H](CCCCCCCCCS(=O)CCCC(F)(F)C(F)(F)F)[C@H]3[C@@H]1CC[C@@H]2O (stereo not given in full) |  | inactive
31 | COC(=O)c1c(Cl)nn(C)c1S(=O)(=O)NC(=O)Nc1nc(OC)cc(OC)n1 |  | inactive
32 | CCCCCOC(=O)COc1cc(N2C(=O)C3=C(CCCC3)C2=O)c(F)cc1Cl |  | inactive
33 | COc1c(Cl)ccc(Cl)c1C(=O)O |  | inactive
34 | COCCO |  | inactive
35 | COC(=O)c1ccccc1S(=O)(=O)NC(=O)Nc1nc(OC(F)F)cc(OC(F)F)n1 |  | inactive
36 | CCCN(CCC)C(=O)SCC |  | inactive
37 | C#CCOC(=O)[C@@H](C)Oc1ccc(Oc2ncc(Cl)cc2F)cc1 |  | inactive
38 | CCCCOC(=O)[C@@H](C)Oc1ccc(Oc2ccc(C(F)(F)F)cn2)cc1 | 39 µM (active) | 
39 | CCOC(=O)C(C)Oc1ccc(Oc2nc3ccc(Cl)cc3o2)cc1 (stereo not given) |  | inactive
